Assay outcomes: PubChem, NMMLSC
Only some compounds are listed: those with a hit (about 1.2% of all), similar ones and a draw of the others.
GSH fluor: compound fluoresces at 488/530 nm on GSH beads | GSH beads flow cytometry, compound fluorescence 488/530 nm; stronger effect = higher value | fluorescence (KMESF) at 10 µM | 190,000 tested, 0.25% active | AID 1776; in the data active means fluorescence above about 89;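 further: glutathione beads carrying GST-tagged Bcl family fusion proteins plus one bare bead set; values are compound well signal with DMSO vehicle wells as background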
RGS8-Gao reg: modulates binding of RGS8 to human Galphao | multiplexed bead flow cytometry; actives lie on both sides | response (percent of control binding), % at 10 µM | 220,000 tested, 0.34% active | AID 1423; in the data active means response below about 60% or above about 140%; inactive means in between;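 further: Galphao activated as the GDP aluminium fluoride complex binding bead-coupled RGS8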
RGS4-Gao reg: human RGS4-Galphao interaction regulation; P09471; Multiplexed bead flow cytometry, RGS4-Galphao binding; actives lie on both sides; binding response (% of control), % at 10 µM; 220,000 tested, 0.33% active; in the data active means binding response below about 49% or above about 150%; inactive means in between;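 further: fluorescent Galphao activated with aluminum fluoride binding bead-coupled RGS4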
RGS16-Gao: regulators of human RGS16-Galphao interaction | bead-based flow cytometry RGS16-Galphao binding, fluorescence; actives lie on both sides | binding response (% of control), % at 10 µM | AID 1441 | 220,000 tested, 0.38% active;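 further: Galphao activated by GDP with aluminum fluoride before binding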
Avidin bead fluor: avidin bead compound fluorescence profile; Avidin beads, compound fluorescence 488/530 nm, flow cytometry; stronger effect = higher value; fluorescence (KMESF) at 10 µM; 220,000 tested, 0.38% active; in the data active means fluorescence above about 47
RGS7-Gao: regulators of human RGS7-Galphao interaction; Multiplexed bead flow cytometry, RGS7-Galphao binding; actives lie on both sides; 220,000 tested, 0.35% active; binding response (% of control), % at 10 µM; in the data active means binding response below about 49% or above about 150%; inconclusive means no clear call, values can overlap the other calls; inactive means in between;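 further: fluorescent Galphao held in activated GDP-AlF4 state binding bead-coupled RGS7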
RGS4-Gao HTS: regulators of human RGS4-Galphao interaction; shares compounds with RGS16-Gao; multiplexed bead flow cytometry, RGS–Galpha-o binding; RGS4–Galpha-o binding response, % at 10 µM; 1,600 tested, 99% active;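 further: fluorescently labeled Galpha-o bound to GDP with aluminium fluoride binding biotinylated RGS beads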
Avidin counter: counter-screen: compounds disrupting biotin binding to avidin beads | AID 1783 | 1,700 tested, under 10 active | streptavidin beads, fluorescein-biotin binding, flow cytometry | shares compounds with RGS16-Gao | inhibition, % at 10 µM;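 active means inhibition above 50%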;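 further: median green fluorescence of gated singlet beads compared with DMSO control wells; 0% = DMSO wells and 100% = complete loss of bead fluorescence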
RGS8-Gao single: confirmation of regulators of human RGS8-Galphao interaction | shares compounds with RGS16-Gao | binding response (% of control), % at 10 µM | 1,700 tested, 3% active | bead-based flow cytometry RGS8-Galphao binding, fluorescence; actives lie on both sides; in the data active means binding response below about 72% or above about 130%; inactive means in between;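 further: Galphao activated as GDP AlF4 complex before binding bead RGS8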
RGS7-Gao confirm: confirmation of regulators of human RGS7-Galphao interaction; shares compounds with RGS16-Gao; response (percent of control binding), % at 10 µM; bead-based flow cytometry RGS7-Galphao binding; actives lie on both sides; 1,700 tested, 7.8% active; in the data active means response below about 75% or above about 130%; inactive means in between;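 further: fluorescent Galphao activated with GDP and aluminum fluoride binding bead-coupled RGS7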
RGS16-Gao single: confirmation of regulators of human RGS16-Galphao interaction; response (% of control binding), % at 10 µM; shares compounds with RGS16-Gao; 1,700 tested, 4% active; bead-based flow cytometry, RGS16-Galphao binding; actives lie on both sides; in the data active means response below about 74% or above about 130%; inactive means in between;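 further: Galphao activated as the GDP aluminium fluoride complex binding bead-coupled RGS16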
RGS4-Gao single: RGS4-Galphao interaction regulation, single point confirmation; shares compounds with RGS16-Gao; RGS4-Galphao binding, multiplexed bead flow cytometry; actives lie on both sides; binding response (% of control), % at 10 µM; 1,700 tested, 4% active; in the data active means binding response below about 74% or above about 130%; inactive means in between
RGS19-Gao conf: confirmation of regulators of human RGS19-Galphao interaction; shares compounds with RGS16-Gao; bead-based flow cytometry RGS19-Galphao binding; actives lie on both sides; response (percent of control binding), % at 10 µM; 1,700 tested, 5% active; in the data active means response below about 50% or above about 160%; inactive means in between;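 further: 100% = no compound control and 0% = blank background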
An asterisk follows results filed as active; ? = inconclusive; . = no result shown; [ ] = dose if it differs, or a comment. Unless noted, how the calls were made is not given here.

SMILES | GSH fluor | RGS8-Gao reg | RGS4-Gao reg | RGS16-Gao | Avidin bead fluor | RGS7-Gao | RGS4-Gao HTS | Avidin counter | RGS8-Gao single | RGS7-Gao confirm | RGS16-Gao single | RGS4-Gao single | RGS19-Gao conf
NNc1ncnc2scc(-c3ccc(Cl)cc3)c12 | 9 | 149*[activator] | 138 | 146 | 2 | 140 | 138* | 0 | 100 | 93 | 101 | 97 | 77
Cc1cccc2sc(NC(=O)c3ccc(Cl)s3)nc12 | 21 | 100 | 99 | 101 | 7 | 101 | . | . | . | . | . | . | .
COC(=O)C(F)(F)Sc1c(C)[nH]c2ccccc12 | 26 | 111 | 119 | 117 | 143* | 158*[activator] | 119* | 0 | 104 | 100 | 102 | 102 | 102
O=C(Oc1cccc([N+](=O)[O-])c1)N1CCCCC1 | 13 | 101 | 107 | 105 | 12 | 117 | . | . | . | . | . | . | .
CCOC(=O)C1=C(C)N=C2SC(CC)C(=O)N2C1c1cccc(F)c1 (stereo not given) | 19 | . | . | . | . | . | . | -2 | 98 | 93 | 99 | 99 | 98
CC1(c2ccc3ccccc3c2)NC(=O)N(CC(=O)Nc2cccc(S(=O)(=O)N3CCOCC3)c2)C1=O (stereo not given) | 13 | 104 | 102 | 108 | 5 | 101 | . | . | . | . | . | . | .
CC(/C=N/N1C(=O)CSC1=S)=C\c1ccccc1 | 13 | 98 | 103 | 101 | 10 | 102 | . | . | . | . | . | . | .
COc1cc(/C=C\C(=O)OCn2nnc3ccccc3c2=O)cc(OC)c1OC | 13 | 104 | 107 | 105 | 13 | 100 | . | . | . | . | . | . | .
COc1cccc2c1NC(C(=O)O)C1CC=CC21 (stereo not given) | 6 | 54* | 70 | 63 | 6 | 36* | 70* | 0 | 100 | 76 | 96 | 89 | 94
Cc1cc(NC(=O)Cc2ccccc2)ccc1NC(=O)c1cccs1 | 15 | 104 | 106 | 115 | 12 | 106 | . | . | . | . | . | . | .
C#CCOCCOCCOCCNc1nc(N2CCN(C(=O)[C@H]([C@@H](C)CC)n3cc([C@@H](N)CO)nn3)CC2)nc(N2CCN(C(=O)[C@H]([C@@H](C)CC)n3cc([C@@H](N)Cc4ccc(O)cc4)nn3)CC2)n1 | 18 | 41* | 22* | 18* | 0 | 18* | . | 0 | 100 | 101 | 99 | 99 | 88
Cc1cc(NC(=O)Nc2cc(C)nn2-c2ccccc2)n(-c2ccccc2)n1 | 37 | 100 | 102 | 105 | 19 | 101 | . | . | . | . | . | . | .
CN1CCN(c2nc3c(c(=O)n(C)c(=O)n3C)n2CC(=O)C23CC4CC(CC(C4)C2)C3)CC1 | 48 | 117 | 157*[activator] | 156 | 35 | 140 | . | -2 | 101 | 99 | 101 | 101 | 95
Cc1c(Cl)cccc1NC(=O)CC(C(=O)O)C1CCCO1 (stereo not given) | 14 | 148*[activator] | 136 | 323 | 5 | 130 | 136* | -1 | 106 | 113 | 109 | 106 | 96
CCOC(=O)N1CCN(C(=O)CN(Cc2ccc(Cl)cc2)S(=O)(=O)c2ccc(C)cc2)CC1 | 42 | 99 | 98 | . | . | 92 | . | -1 | 97 | 97 | 98 | 100 | 93
COc1ccc(CNC(=O)c2ccc3c(c2)NC(=O)C(C)S3)cc1 (stereo not given) | . | 94 | 99 | 98 | 3 | ? | . | . | . | . | . | . | .
